High-throughput results from PubChem.
This is a sample that favours compounds with a hit; in the whole collection about 2.4% have one here.
PERK inh: human PERK inhibition, primary cell-based screen; Q9NZJ5; CHO PERK-DD fusion, SEAP luminescence translation reporter; inhibition, % at 5.6 µM; 220,000 tested, 0.17% active; AID 1416;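 active = inhibition above the mean inhibition of all tested compounds plus 3 SD, set separately per screening campaign, cut at about 2.9% in these data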;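 also: PERK kinase domain activated by AP20187 dimerizer at 100 nM; 0% = DMSO with dimerizer and 100% = rapamycin at 8.4 µM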
eIF4E 4G PPI: inhibitors of eIF4E and eIF4G interaction in translation initiation | 220,000 tested, 0.37% active | inhibition, % at 21.7 µM | P63073+Q04637 | AID 782 | TR-FRET eIF4E-eIF4GI(517-606) binding, 2 h;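 active = inhibition above about 30%, limit read from the data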;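 also: 0% = full FRET control wells and 100% = background wells lacking eIF4GI fragment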
MLLE-PAM2 inh: inhibitors of microRNA-mediated deadenylation, human PABP1 MLLE binding; P11940; 360,000 tested, 0.36% active; inhibition, % at 20 µM; GST-MLLE / FITC-PAM2 fluorescence polarization; AID 588489; in the data active = inhibition above about 35%, passing the limit was not always enough;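 also: plate controls were DMSO wells with GST-MLLE for no effect and wells lacking GST-MLLE protein for full effect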
Target sequence (P11940 whole entry, looked up): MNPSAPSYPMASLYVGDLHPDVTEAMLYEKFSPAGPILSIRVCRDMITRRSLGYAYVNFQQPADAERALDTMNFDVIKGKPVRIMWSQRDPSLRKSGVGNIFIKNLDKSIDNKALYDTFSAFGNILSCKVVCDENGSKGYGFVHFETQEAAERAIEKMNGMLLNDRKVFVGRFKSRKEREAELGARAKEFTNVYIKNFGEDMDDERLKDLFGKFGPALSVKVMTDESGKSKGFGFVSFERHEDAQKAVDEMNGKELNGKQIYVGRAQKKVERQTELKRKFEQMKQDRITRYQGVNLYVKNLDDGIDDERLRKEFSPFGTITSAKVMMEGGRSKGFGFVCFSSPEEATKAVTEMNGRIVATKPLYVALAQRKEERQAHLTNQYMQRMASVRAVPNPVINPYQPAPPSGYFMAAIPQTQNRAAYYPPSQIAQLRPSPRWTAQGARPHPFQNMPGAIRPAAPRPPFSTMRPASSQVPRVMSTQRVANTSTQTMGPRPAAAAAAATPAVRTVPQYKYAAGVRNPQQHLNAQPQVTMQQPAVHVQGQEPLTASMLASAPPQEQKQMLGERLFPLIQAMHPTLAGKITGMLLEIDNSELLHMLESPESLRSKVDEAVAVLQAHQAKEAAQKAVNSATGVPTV
PABP FP inh: PABP-poly(A) binding inhibition; PABP-poly(A) RNA binding, fluorescence polarization; inhibition, % at 35 µM; P11940; 290,000 tested, 1% active;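 also: calls also rest on retests at 20 µM and on dose response follow-up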
PfM18AAP inh-1: blocks P. falciparum M18 aspartyl aminopeptidase | recombinant PfM18AAP, H-Glu-NHMec fluorogenic cleavage | inhibition, % at 7.35 µM | 290,000 tested, 1.2% active;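 active = inhibition above the campaign mean inhibition over all tested compounds plus 3 SD, cut at about 28% in these data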;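 also: 0% = plate median of test compound wells and 100% = 2 mM ZnCl2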
eIF4H inh: inhibitors of RNA binding by human eIF4H | AID 2012 | inhibition, % at 35 µM | eIF4H fluorescence polarization binding assay | 290,000 tested, 0.94% active | Q15056;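 also: calls also rest on retests at 20 µM and on dose response follow-up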
PfM18AAP inh-2: PfM18AAP inhibition, confirmation; 2,400 tested, 28% active; shares compounds with PfM18AAP inh-1; recombinant PfM18AAP, H-Glu-NHMec fluorogenic cleavage; AID 2170; inhibition, % at 7.35 µM;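 active = mean inhibition over replicate wells above the hit cutoff set for the earlier primary screen, cut at about 29% in these data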;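 also: 0% = median of test compound wells and 100% = 2 mM ZnCl2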
CTSL1 confirm: Cathepsin L (human) inhibition, confirmation | shares compounds with PfM18AAP inh-1 | purified cathepsin L1, Z-Leu-Arg-MCA fluorescence | inhibition, % at 5.96 µM | 2,400 tested, under 10 active | AID 2178;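 active = average inhibition across replicates above the hit cutoff set in the earlier primary screen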;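 also: 0% = median of test compound wells and 100% = Z-Phe-Ala-diazomethylketone 1 µM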
* hit, by the source's call; . = no result given. Unless noted, no rule for the calls is given here.

SMILES	PERK inh	eIF4E 4G PPI	MLLE-PAM2 inh	PABP FP inh	PfM18AAP inh-1	eIF4H inh	PfM18AAP inh-2	CTSL1 confirm
CN1/C(=C\C(=O)COC(=O)c2ccc(O)cc2)C(C)(C)c2ccccc21	0.3	8.8	-26.3	-0.1	0.1	6.2	.	.
O=C(c1ccc(-c2ccc([N+](=O)[O-])cc2Cl)o1)N1CCOCC1	0.5	12.0	-8.9	-5.4	38.5*	-0.6	-19.8	4.4
Cc1ccc(N(CC(=O)N/N=C/c2cc(C)n(-c3ccccc3C)c2C)S(C)(=O)=O)cc1	-0.3	-1.3	-1.7	-1.3	-0.7	-8.7	.	.
O=C(O)c1cn[nH]c1-n1cnnn1	1.4	3.7	4.2	-0.9	65.0*	5.4	64.6*	-6.1
CC(=O)Nc1cccc(NC(=O)CSc2ncc(C(=O)Nc3ccc(F)cc3)c(=O)n2C)c1	.	.	11.1	.	.	.	.	.
Cc1ccc(S(N)(=O)=O)cc1NC(=O)c1ccc2c3c(cccc13)CC2	.	.	0.5	-11.0	7.2	3.6	.	.
CCCCn1c(SCC(=O)c2ccc(O)c(O)c2)nc2ccsc2c1=O	-0.2	6.4	-2.0	8.6	37.4*	1.5	27.6	3.9
CCOC(=O)N1CCN(C(=O)c2cc3c(=O)n4ccccc4nc3s2)CC1	.	.	11.9	-8.3	0.4	-7.2	.	.
CC1(c2ccccc2)NC(=O)N(Cc2ccc([N+](=O)[O-])cc2)C1=O (centres undefined)	-0.1	3.0	5.1	-13.3	-2.6	-11.6	.	.
O=C(c1cnc2nc3ccccc3n2c1)c1cc(F)ccc1O	0.2	-0.6	-50.6	18.4	0.1	8.0	.	.
COc1ccc(NC(=O)c2sc3nc(N4CCCC4)c4c(c3c2N)CC(C)(C)OC4)cc1	.	.	2.3	8.6	12.5	-3.5	.	.
Nn1c(COc2cccc(Br)c2)nnc1SCC(=O)NCC1CCCO1 (centres undefined)	.	.	-136.8	.	.	.	.	.
O=C(CSc1nnnn1-c1ccc(F)cc1)c1ccc(O)c(O)c1	0.5	2.9	-16.3	13.3	47.4*	2.3	28.1*	-5.1
O=C(COC(=O)CCCOc1ccc(Cl)cc1Cl)Nc1cccc(Cl)c1	1.4	3.4	-11.5	2.5	7.1	-13.6	.	.
CCN(CC)S(=O)(=O)c1ccc2oc(SCC(=O)NC3CC3)nc2c1	.	.	33.4	6.7	32.0*	-10.3	-24.2	-8.4
CCN1CCN(c2ccc(S(=O)(=O)N3CCCCC3)cc2NC(=O)/C=C/c2ccc(Cl)cc2)CC1	.	.	-105.0	.	.	.	.	.
Cc1c(NC(=O)c2ccc(F)c(S(=O)(=O)N3CCOCC3)c2)c(=O)n(-c2ccccc2)n1C	-0.6	2.9	13.3	1.7	-2.0	-7.1	.	.
Cc1cc(C)c2c(=O)n(CC(=O)N3CCC(N4CCCCC4)CC3)sc2n1	1.9	7.5	15.7	0.7	42.9*	3.7	2.1	4.1
CC(C)N(C(=O)c1ccc(Cc2cn(C)c3ccccc23)nc1)C(C)C	.	.	-4.5	.	.	.	.	.
Cc1ccccc1NS(=O)(=O)c1ccc(-c2ccc(=O)[nH]n2)o1	.	.	-2.6	1.9	-6.3	-15.4	.	.
O=C(COC(=O)CCC1CCCC1)Nc1cccc(S(=O)(=O)N2CCOCC2)c1	.	.	-2.2	.	.	.	.	.
COc1cc(-c2cc(-c3ccc(O)cc3)nc(N)c2C#N)ccc1O	0.5	-2.5	-1.6	6.6	-7.6	-3.4	.	.
N#CCC(=O)NNC(=S)Nc1ccccc1C(F)(F)F	1.9	-2.3	29.1	-6.8	46.1*	6.2	-36.7	0.6
O=C(O)c1ccc2nc(-c3ccco3)c(-c3ccco3)nc2c1	1.9	11.6	50.4*	90.3*	35.5*	98.2*	-1.4	4.0
C[C@H](NC(=O)N1CCn2c1nc1ccccc12)C(=O)NCc1ccc2c(c1)OCO2	.	.	3.4	-10.6	1.9	-2.2	.	.
CC1(C)Cc2c(c(N3CCOCC3)nc3sc(C(=O)N4CCCCC4)c(N)c23)CO1	0.8	0.9	-11.3	-20.9	33.5*	-9.6	-5.8	2.4
O=C(NCCC1CCCC1)c1cccs1	.	.	11.7	1.2	52.7*	-15.4	-39.2	-9.7
CC(C)NC(=O)Nc1n[nH]c(Nc2ccc(Cl)cc2)n1	0.4	4.4	-1.9	-13.1	39.7*	-0.2	8.6	-2.9
COc1ccc(NC(=S)NNc2ccc(S(=O)(=O)Nc3ccccc3C(=O)O)cc2[N+](=O)[O-])cc1	2.3	8.9	36.1	14.4	63.9*	-2.4	41.9*	-1.7
